Compounds with a hit are over-represented: about 9.5% of the library has one in this group of screens.
RE007 growth inh: less growth of the S. pombe RE007 Vpr strain; S. pombe RE007 Vpr strain, BacTiter-Glo ATP luminescence, 24 h; Potency, µM (titrated, usually from 92.2 µM), for the others: at the highest dose activity change, negative = less growth, most hits filed as inhibitors; 0.21% of 360,000 active; AID 651644; active = well fitted falling curve with a large enough effect; inconclusive = small, poorly fitted or top-dose-only effect; inactive = no such curve, though single readings can be large or run the other way; also: % is scaled to controls: 0 for no effect and ±100 for the full control effect; nearly all actives have a fitted effect of over 50% in size
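Fission yeast strain RE007, carrying one chromosomally integrated HIV-1 vpr copy, was seeded at OD 0.01 in PMG+AL medium with 23 nL pinned compound. After 24 h at 30 °C and 99% humidity, viability was read by BacTiter-Glo luminescence.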
SARS PLP yeast: inhibitors of SARS-CoV papain-like protease in yeast; S. cerevisiae expressing SARS-CoV PLpro, growth rescue; Potency, µM (highest dose often 32.9 µM), without a hit: at the top dose activity, positive = growth rescue, hits mostly activators; 0.19% of 330,000 active; AID 485353; calls by dose curve; also: 0% is about no effect; nearly all actives have a fitted effect of over 55% in size
Pf growth 48h: P. falciparum growth inhibition at 48 hours (one generation). P. falciparum luciferase growth in erythrocytes, 48 h. Potency, µM (series often up to 28.7 µM), for the others: at the highest dose activity change, negative = inhibition, hits mostly inhibitors. 5.9% of 310,000 active; also: % is scaled to controls: 0 for no effect and ±100 for the full control effect
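Read-out is firefly luciferase luminescence from an integrated reporter in P. falciparum, so falling signal marks reduced parasite growth. Infected erythrocytes were at 2% hematocrit and 0.1% parasitemia (final) in Albumax-supplemented RPMI 1640.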
NS1 function inh: inhibitors of influenza NS1 protein function. Potency, µM (titrated, usually from 46.1 µM), without a hit: top-dose activity, positive = more growth. 0.4% of 270,000 active; calls by dose curve; also: actives are rising curves; nearly all actives have a fitted effect of over 50% in size
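A cell-based growth assay was used: compounds that relieve NS1-induced slow growth of budding yeast raise OD600. Assay medium was yeast nitrogen base with ammonium sulphate and -URA supplement, pH 6.0, with 2% galactose.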
Pf growth 96h: inhibits malaria parasite growth, 96 h | P. falciparum luciferase reporter growth, 96 h | Potency, µM (doses to about 28.7 µM), inactives show top-dose activity change, negative = inhibition, most hits filed as inhibitors | 6.9% of 320,000 active | AID 504834; also: % is scaled to controls: 0 for no effect and ±100 for the full control effect
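Plates of compound plus infected erythrocytes (2% hematocrit, 0.05% parasitemia final) incubate 96 hours, 37 C, 5% CO2. Detection reagent added; reduced luminescence from the parasites' luciferase reporter flags inhibition.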
* hit, by the source's call; [ ] = remark or other dose. Unless noted, calls follow the shape of the dose curve; as a rule, active = well fitted inhibition curve with a large enough effect; inconclusive = small, poorly fitted or top-dose-only effect, or another doubt; inactive = no such curve, though single readings can be large or run the other way. Potency is read from the fitted curve at half-maximal effect.

CCC(=O)N(C1=C(NC)C(=O)c2ccccc2C1=O)C(C)C was read as RE007 growth inh -7%, SARS PLP yeast 0%, Pf growth 48h inconclusive and Pf growth 96h inconclusive.
Screening CC1(c2nnc(Cc3ccccc3)o2)CC(c2ccccc2[N+](=O)[O-])=NO1 (configuration not stated) returned RE007 growth inh 19%, SARS PLP yeast 0%, Pf growth 48h 6% and Pf growth 96h 76%.
`COc1ccc(CCN2CC(O)=C(c3nc4ccccc4c(=O)[nH]3)C2=N)cc1OC` gave RE007 growth inh -4%, SARS PLP yeast 5%, Pf growth 48h 13µM* and NS1 function inh -43%.
`COCc1ccc(C(=O)N2CCCC(Nc3ccc(C(C)C)cc3)C2)o1` (configuration not stated) gave RE007 growth inh -10%, SARS PLP yeast 7%, Pf growth 48h inconclusive, NS1 function inh -10% and Pf growth 96h 10%.
Screening CC(C)Oc1ccc(C(=O)Nc2c3c(nn2-c2ccccc2)CS(=O)(=O)C3)cc1 returned RE007 growth inh 21%, SARS PLP yeast 1%, Pf growth 48h inconclusive, NS1 function inh 8% and Pf growth 96h -36%.
`CCCOc1ccc(NCC(=O)Nc2ccc(C)cc2C)cc1` gave RE007 growth inh 3%, SARS PLP yeast 4%, Pf growth 48h -29%, NS1 function inh -32% and Pf growth 96h inconclusive.
Screening Cc1ccc(C2=C(Cl)C(=O)C(c3ccc(C)cc3)=C(Cl)C2=O)cc1 returned NS1 function inh -8%.
`CCN(CC)CCNc1oc(-c2ccccc2)nc1S(=O)(=O)c1ccccc1` gave RE007 growth inh -18% and SARS PLP yeast 4%.
CC(C)C(Nc1ncnc2c1oc1ccccc12)C(=O)O (configuration not stated) was read as RE007 growth inh 6%, SARS PLP yeast 0%, Pf growth 48h 23%, NS1 function inh -5% and Pf growth 96h 4.7µM*.
CCOC(=O)C1CCCN(c2ncnc3c2oc2ccccc23)C1 (configuration not stated) was read as RE007 growth inh -13%, SARS PLP yeast -5%, Pf growth 48h 49%, NS1 function inh -81% and Pf growth 96h 56%.
Screening Cc1ccc(S(=O)(=O)N2CCN(C(=O)CSCc3ccc(C(C)C)cc3)CC2)cc1 returned RE007 growth inh 11%, SARS PLP yeast -4%, Pf growth 48h 9.3µM* and Pf growth 96h inconclusive.
Cc1ccc(S(=O)(=O)NNC(=O)C(O)(c2ccccc2)c2ccccc2)cc1 was read as RE007 growth inh 27%, SARS PLP yeast 5%, Pf growth 48h 11%, NS1 function inh -11% and Pf growth 96h 2.1µM*.
Screening Cc1cc(NC(=O)c2c(C)noc2C)no1 returned RE007 growth inh 27%, SARS PLP yeast 0%, Pf growth 48h 72%, NS1 function inh -2% and Pf growth 96h 0%.
`NC(=O)CC(NC(=O)c1ccccc1)c1ccc(NCCc2ccc(Cl)cc2)c([N+](=O)[O-])c1` (configuration not stated) gave RE007 growth inh -5%, SARS PLP yeast 1%, Pf growth 48h 13µM*, NS1 function inh -3% and Pf growth 96h inconclusive.
For CC(=NCC(=O)O)c1ccccc1 the results were NS1 function inh 1%.
COC(=O)COc1ccc(S(=O)(=O)N2CCCCC2)cc1[N+](=O)[O-] was read as RE007 growth inh -15%, SARS PLP yeast -1%, Pf growth 48h 4%, NS1 function inh 4% and Pf growth 96h -2%.
Screening Cc1ccc(Cl)cc1NC(C#N)c1ccccc1 (configuration not stated) returned RE007 growth inh 0%, SARS PLP yeast -1%, Pf growth 48h 6%, NS1 function inh 0% and Pf growth 96h 14%.
O=C(c1ccc2oc(CCc3ccccc3)nc2c1)N1CC[C@H](O)C1 was read as RE007 growth inh 16%, SARS PLP yeast -1%, Pf growth 48h 147%, NS1 function inh -4% and Pf growth 96h 7.4µM*.
Screening C/C(=N\Nc1nc(-c2ccccc2O)nc2ccccc12)c1ccccc1 returned RE007 growth inh 6%, SARS PLP yeast -1%, Pf growth 48h 0.52µM*, NS1 function inh 2% and Pf growth 96h inconclusive.
For NC(=O)c1cc(NC(=O)c2cc(Br)c(Br)s2)cc(C(N)=O)c1 the results were RE007 growth inh 1%, SARS PLP yeast 2%, Pf growth 48h -15% and Pf growth 96h 8.3µM*.
CCC(=O)N1CCc2cc(S(=O)(=O)NCCC(=O)NCc3ccccc3Cl)ccc21 was read as RE007 growth inh 10%, SARS PLP yeast -4%, Pf growth 48h 2%, NS1 function inh -3% and Pf growth 96h 8.3µM*.
For COCC1CCCCC1OS(N)(=O)=O (configuration not stated) the results were RE007 growth inh 11%, SARS PLP yeast -4%, Pf growth 48h 38%, NS1 function inh 2% and Pf growth 96h 32%.
O=C1CC(SCc2nc3ccccc3[nH]2)C(=O)N1c1cccc(F)c1 (configuration not stated) was read as RE007 growth inh 32µM*, SARS PLP yeast -26%, Pf growth 48h 5%, NS1 function inh 9% and Pf growth 96h 0%.
`COC(=O)c1ccccc1NC(=O)C1CCN(C(=O)c2ccc(OC)cc2)CC1` gave RE007 growth inh 10%, SARS PLP yeast 4%, Pf growth 48h 0%, NS1 function inh -3% and Pf growth 96h 12µM*.
COc1ccc([C@@H]2CC=C(C(=O)O)[C@H](c3ccc(C)cc3)N2S(=O)(=O)c2ccc(C)cc2)cc1OC was read as RE007 growth inh 1% and SARS PLP yeast 4%.
Screening CC(C)c1ccc(-c2c(C#N)c(N)nc(SCC(=O)N3CCCCCC3)c2C#N)cc1 returned RE007 growth inh -12%, SARS PLP yeast 6%, NS1 function inh 5% and Pf growth 96h 5.2µM*.
For C(=C\c1ccccc1)/CN1CCN(C(c2ccccc2)c2nnnn2C2CCCCC2)CC1 (configuration not stated) the results were RE007 growth inh -9%.
